The text below walks through data of PubChem BioAssay (EPA / NIEHS).

Read-out in assay [1]: Pyruvate Dehydrogenase Kinase 4 (PDK4), PDK4 (gene 5166)
As to the kind of experiment: LTEA_HepaRG_PDK4: Life Technologies and Expression Analysis (LTEA) Assay for Pyruvate Dehydrogenase Kinase 4 (PDK4) using HepaRG (AID 2283525). As to conditions: mRNA level, 48 h; actives raise or lower the signal. The method in brief: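 HepaRG cells plated 48 h, then switched to serum-free induction medium and exposed in duplicate for 48 h to 8 half-log concentrations from 100 uM in 0.5% DMSO. PDK4 mRNA measured by qRT-PCR, normalized to ACTB, GAPDH and POLR2A; bidirectional fit versus DMSO.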

Read-out in assay [2]: NAD(P)H dehydrogenase [quinone] 1 (NQO1), NQO1 (gene 1728)
As to the kind of experiment: LTEA_HepaRG_NQO1: Life Technologies and Expression Analysis (LTEA) Assay for NAD(P)H dehydrogenase [quinone] 1 (NQO1) using HepaRG (AID 2283526). The following applies: mRNA level, 48 h; actives raise or lower the signal. The procedure, abridged: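 Differentiated HepaRG cells, plated 48 h and then switched to serum-free induction medium, were exposed in duplicate for 48 h to 8-point half-log concentrations up to 100 uM in 0.5% DMSO. mRNA measured by qRT-PCR, normalized to ACTB, GAPDH, POLR2A; bidirectional fit versus DMSO.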

Read-out in assay [3]: succinate dehydrogenase complex iron sulfur subunit B (SDHB), SDHB (gene 6390)
As to the kind of experiment: LTEA_HepaRG_SDHB: Life Technologies and Expression Analysis (LTEA) Assay for succinate dehydrogenase complex iron sulfur subunit B (SDHB) using HepaRG (AID 2283528). As to conditions: mRNA level, 48 h; actives raise or lower the signal. The method in brief: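 A human HepaRG culture in serum-free induction medium received test chemicals for 48 h over an eight-point range capped at 100 uM. SDHB expression change was quantified by qRT-PCR.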

Read-out in assay [4]: Signal transducer and activator of transcription 3 (Homo sapiens) (UniProt P40763)
The experiment in a line: LTEA_HepaRG_STAT3: Life Technologies and Expression Analysis (LTEA) Assay for Signal transducer and activator of transcription (STAT3) using HepaRG (AID 2283529). The following applies: mRNA level, 48 h; actives raise or lower the signal. The procedure, abridged:
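Differentiated HepaRG cells, serum-free induction medium, dosed 48 h in duplicate, 8 half-log concentrations from 100 uM in 0.5% DMSO. STAT3 mRNA by qRT-PCR, normalised to ACTB, GAPDH, POLR2A; bidirectional fit versus DMSO.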

Read-out in assay [5]: sulfotransferase 2A1 (SULT2A1), SULT2A1 (gene 6822)
As to the kind of experiment: LTEA_HepaRG_SULT2A1: Life Technologies and Expression Analysis (LTEA) Assay for sulfotransferase 2A1 (SULT2A1) using HepaRG (AID 2283531). The following applies: mRNA level, 48 h; actives raise or lower the signal. The procedure, abridged:
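Cells were plated and cultured 48 h, switched to serum-free induction medium, then dosed in duplicate for 48 h (8 concentrations, max 100 uM). RNA was isolated and SULT2A1 expression measured by qRT-PCR; gain or loss of signal fitted relative to DMSO.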

Read-out in assay [6]: Transforming Growth Factor (TGFA), TGFA (gene 7039)
The experiment in a line: LTEA_HepaRG_TGFA: Life Technologies and Expression Analysis (LTEA) Assay for Transforming Growth Factor (TGFA) using HepaRG (AID 2283532). As to conditions: mRNA level, 48 h; actives raise or lower the signal. The procedure, abridged:
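Differentiated HepaRG cells exposed 48 hours in serum-free induction medium, 0.5% DMSO vehicle, 8-point half-log series from 100 uM, in duplicate. TGFA mRNA by TaqMan qRT-PCR, normalised to ACTB, GAPDH, POLR2A; bidirectional fit versus DMSO.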

Read-out in assay [7]: Transforming Growth Factor (TGFB1), TGFB1 (gene 7040)
The experiment in a line: LTEA_HepaRG_TGFB1: Life Technologies and Expression Analysis (LTEA) Assay for Transforming Growth Factor (TGFB1) Transporter using HepaRG (AID 2283533). As to conditions: mRNA level, 48 h; actives raise or lower the signal. The method in brief:
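Expression change of TGFB1 in human HepaRG cells is measured after a 48 h chemical exposure, up to 100 uM in 0.5% DMSO vehicle. Curves are fitted in both directions relative to the DMSO baseline.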

Read-out in assay [8]: Tumor necrosis factor receptor 1 (TNFRSF1A), TNFRSF1A (gene 7132)
As to the kind of experiment: LTEA_HepaRG_TNFRSF1A: Life Technologies and Expression Analysis (LTEA) Assay for Tumor necrosis factor receptor 1 (TNFRSF1A) using HepaRG (AID 2283535). The following applies: mRNA level, 48 h; actives raise or lower the signal. The method in brief: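 Expression of TNFRSF1A in human HepaRG liver cells was measured by qRT-PCR 48 h after chemical dosing (maximum 100 uM). Bidirectional curve fitting used 0.5% DMSO as baseline.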

Read-out in assay [9]: Thyroid Hormone Responsive (THRSP), THRSP (gene 7069)
As to the kind of experiment: LTEA_HepaRG_THRSP: Life Technologies and Expression Analysis (LTEA) Assay for Thyroid Hormone Responsive (THRSP) using HepaRG (AID 2283536). As to conditions: mRNA level, 48 h; actives raise or lower the signal. The method in brief:
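Differentiated HepaRG cells treated 48 h in serum-free induction medium with 8 half-log concentrations up to 100 uM (0.5% DMSO), duplicates. THRSP mRNA by TaqMan qRT-PCR normalised to ACTB, GAPDH, POLR2A; bidirectional fit versus DMSO.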

Read-out in assay [10]: UDP glucuronosyltransferase (UGT1A1), UGT1A1 (gene 54658)
As to the kind of experiment: LTEA_HepaRG_UGT1A1: Life Technologies and Expression Analysis (LTEA) Assay for UDP glucuronosyltransferase (UGT1A1) using HepaRG (AID 2283538). The following applies: mRNA level, 48 h; actives raise or lower the signal. The method in brief: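 Differentiated human HepaRG cells in serum-free induction medium were exposed in duplicate for 48 h to eight half-log concentrations up to 100 uM in 0.5% DMSO. UGT1A1 mRNA was quantified by TaqMan qRT-PCR, normalized to ACTB, GAPDH and POLR2A, and fitted bidirectionally against DMSO.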

Read-out in assay [11]: UDP glucuronosyltransferase (UGT1A6), UGT1A6 (gene 54578)
The experiment in a line: LTEA_HepaRG_UGT1A6: Life Technologies and Expression Analysis (LTEA) Assay for UDP glucuronosyltransferase (UGT1A6) using HepaRG (AID 2283539). As to conditions: mRNA level, 48 h; actives raise or lower the signal. The procedure, abridged:
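Endpoint is UGT1A6 transcript induction or loss in a human liver cell line, quantified by TaqMan qRT-PCR 48 h after dosing. Concentrations ran from 100 uM downward in half-log steps in 0.5% DMSO; activity was fitted in both directions versus vehicle.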

Read-out in assay [12]: X-box binding protein 1 (XBP1), XBP1 (gene 7494)
The experiment in a line: LTEA_HepaRG_XBP1: Life Technologies and Expression Analysis (LTEA) Assay for X-box binding protein 1 (XBP1) using HepaRG (AID 2283540). As to conditions: mRNA level, 48 h; actives raise or lower the signal. The procedure, abridged: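 Human HepaRG monolayers receive test chemical for 48 h across an eight-point half-log series starting at 100 uM. XBP1 mRNA gain or loss is scored against DMSO by qRT-PCR.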

Assay [13] in a line: LTEA_HepaRG_LDH_cytotoxicity: Cytotoxicity Assessment in the Life Technologies and Expression Analysis (LTEA) Assay (AID 2283563; active = hit-call score of the fitted dose curve at least 0.9, where 1 is the maximum). The procedure, abridged: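 Human HepaRG hepatic cells are treated with test chemicals for 48 h at up to 100 uM in 0.5% DMSO. Cytotoxicity is scored from medium LDH against the vehicle control.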
Read-out in assay [14]: Cellular tumor antigen p53 (Homo sapiens) (UniProt P04637)
As to the kind of experiment: LTEA_HepaRG_TP53: Life Technologies and Expression Analysis (LTEA) Assay for Tumor Protein P53 (TP53) using HepaRG (AID 2283537). The following applies: mRNA level, 48 h; actives raise or lower the signal. The procedure, abridged:
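Gain or loss of TP53 mRNA signal is scored relative to 0.5% DMSO after 48 h chemical treatment of HepaRG liver cells, tested in duplicate at eight half-log concentrations up to 100 uM.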

The nature of assay [15]: TOX21_p53_BLA_p2_viability: Viability Assessment in the Tox21 HCT-116 p53 Agonism Beta-lactamase Assay, Phase 2 (AID 2283591; active = hit-call score of the fitted dose curve at least 0.9, where 1 is the maximum;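 also: compound exposure lasted 16 h at 37 °C; actives lower the ATP signal meaning cytotoxicity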). The procedure, abridged:
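HCT116 p53-bla cells, 4000/well, dosed after 5 h plating (217-fold dilution of DMSO stocks) and incubated 16 h at 37C. Viability taken as cellular ATP by CellTiter-Glo luminescence after 30 min RT; signal loss marks cytotoxicity.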

The target of assay [16] is Cellular tumor antigen p53 (Homo sapiens) (UniProt P04637). The experiment in a line: TOX21_p53_BLA_p2_ratio: Tox21 HCT-116 p53 Agonism Beta-lactamase Assay, Ratio, Phase 2 (AID 2283592; active = hit-call score of the fitted dose curve at least 0.9, where 1 is the maximum). The procedure, abridged:
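An inducible beta-lactamase reporter in HCT116 cells signals p53 pathway activation. After 16 h chemical exposure at 37C, cells load CCF4-AM substrate for 2 h at room temperature; activity is the cleaved/uncleaved emission ratio relative to DMSO.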

Assay [17] can be described thus: TOX21_p53_BLA_p3_viability: Viability Assessment in the Tox21 HCT-116 p53 Agonism Beta-lactamase Assay, Phase 3 (AID 2283593; active = hit-call score of the fitted dose curve at least 0.9, where 1 is the maximum;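 also: cells exposed to compound for 16 h before reading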). The procedure, abridged:
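HCT116 cells, 4000/well, dosed 5 h after plating by pin transfer (217-fold dilution from DMSO stock) and incubated 16 h at 37C, 5% CO2. Viability read as ATP luminescence with CellTiter-Glo after 30 min at room temperature.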

The nature of assay [18]: ATG_XTT_Cytotoxicity: Cytotoxicity Assessment in the Attagene TRANS-FACTORIAL HepG2 Assay (AID 2283584; active = hit-call score of the fitted dose curve at least 0.9, where 1 is the maximum). The procedure, abridged: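 Transfect HepG2 with GAL4-UAS reporter units, dose compound, incubate 24 h, then measure viable cell number by XTT. Fit concentration response against DMSO baseline.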

Results filed as inconclusive are left out. Active and inactive are the calls of the source. The calls were made as follows, unless noted: active = hit-call score of the fitted dose curve at least 0.9, where 1 is the maximum; inactive = score below 0.9.

One may read the AC50 as the midpoint of the concentration-response curve, whichever way the signal moves.

Signal transducer and activator of transcription 3 (Homo sapiens), sequence (P40763 whole entry, looked up): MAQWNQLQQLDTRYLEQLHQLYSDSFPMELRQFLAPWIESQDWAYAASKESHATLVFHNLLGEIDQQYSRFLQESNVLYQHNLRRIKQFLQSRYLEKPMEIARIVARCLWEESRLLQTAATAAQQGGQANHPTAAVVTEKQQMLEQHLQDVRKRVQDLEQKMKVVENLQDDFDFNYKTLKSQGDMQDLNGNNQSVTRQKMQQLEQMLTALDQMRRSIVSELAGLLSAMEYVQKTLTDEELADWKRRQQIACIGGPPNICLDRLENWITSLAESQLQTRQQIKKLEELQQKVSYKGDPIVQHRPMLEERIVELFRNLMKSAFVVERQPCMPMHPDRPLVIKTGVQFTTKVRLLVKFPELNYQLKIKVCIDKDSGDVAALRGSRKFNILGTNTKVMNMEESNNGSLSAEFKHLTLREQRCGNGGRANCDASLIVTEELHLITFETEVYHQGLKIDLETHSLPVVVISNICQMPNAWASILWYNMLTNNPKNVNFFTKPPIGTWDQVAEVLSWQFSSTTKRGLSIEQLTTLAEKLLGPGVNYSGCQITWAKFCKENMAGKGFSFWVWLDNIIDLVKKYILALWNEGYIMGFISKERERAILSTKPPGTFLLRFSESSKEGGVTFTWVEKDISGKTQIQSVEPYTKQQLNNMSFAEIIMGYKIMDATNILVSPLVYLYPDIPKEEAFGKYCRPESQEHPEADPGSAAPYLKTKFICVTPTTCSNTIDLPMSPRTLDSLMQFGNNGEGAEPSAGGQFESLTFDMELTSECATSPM
Cellular tumor antigen p53 (Homo sapiens), sequence (P04637 whole entry, looked up): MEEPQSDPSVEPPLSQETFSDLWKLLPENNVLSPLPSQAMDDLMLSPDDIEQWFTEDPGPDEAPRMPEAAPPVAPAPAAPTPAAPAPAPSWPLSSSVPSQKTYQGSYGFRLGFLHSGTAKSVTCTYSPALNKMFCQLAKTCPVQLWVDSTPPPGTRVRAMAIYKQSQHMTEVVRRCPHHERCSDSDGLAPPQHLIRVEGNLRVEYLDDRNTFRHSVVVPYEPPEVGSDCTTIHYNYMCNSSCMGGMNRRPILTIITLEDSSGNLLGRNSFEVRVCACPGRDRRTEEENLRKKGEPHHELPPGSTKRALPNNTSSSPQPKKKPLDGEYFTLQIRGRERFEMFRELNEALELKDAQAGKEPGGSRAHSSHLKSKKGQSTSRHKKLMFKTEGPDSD

Take `Nc1cc2c3c(c1)C(c1ccccc1)=N[C@@H](NC(=O)c1cccnc1)C(=O)N3CC2`: the compound was classed as inactive in [1], in assay [2], in assay [3], in [4], in [5] and in assay [6]. In addition, the compound was classed as inactive in assay [7], in assay [8], in [9], in [10], in assay [11] and in assay [12]. For the same compound, the call in assay [13] was inactive.
Consider `COCCOCCO`, for which the compound was classed as inactive in assay [1], in [2], in assay [3], in assay [4], in assay [5] and in assay [6]. In addition, the compound was classed as inactive in assay [7], in assay [8], in [9], in assay [11], in assay [12] and in assay [13]. The half-maximal activity concentration (AC50) in assay [10] was 1.57 µM (active).
On to `O=P1(N(CCCl)CCCl)NCCCO1` (stereo not given), for which the compound was classed as inactive in assay [1], in [2], in assay [3], in [4], in assay [5] and in [6]. Besides, the outcome in assay [7], in assay [8], in assay [9], in assay [14], in assay [10] and in assay [11] was inactive. Moreover, the outcome in [12], in assay [13], in assay [15] and in assay [16] was inactive.
Consider `[N-]=[N+]=[N-]`, for which the concentration at half-maximal activity (AC50) is 71.7 µM (active) in assay [1]; 50 µM (active) in [3]; 94.4 µM (active) in [6]; 72.6 µM (active) in [8]; 50 µM (active) in assay [9]; 81.9 µM (active) in assay [14]. Also, the AC50 in assay [10] is 80.7 µM (active). Also, the result in assay [2], in [4], in assay [5], in [7], in assay [11] and in [12] was inactive. Further, the call in assay [13], in [15], in assay [16] and in assay [17] was inactive.
Take `CCCCN(CCCC)N=O`: the call in assay [1], in assay [2], in [3], in assay [4], in assay [5] and in assay [6] was inactive. In addition, the compound was called inactive in assay [7], in assay [8], in assay [9], in [14], in assay [10] and in assay [11]. The call in [12], in assay [13], in assay [18], in assay [15], in assay [16] and in assay [17] was inactive.
Consider `CCC(C)(C)c1ccc(O)cc1`, for which the result in assay [1], in assay [2], in [3], in assay [4], in assay [5] and in [6] was inactive. Further, the compound was called inactive in assay [7], in assay [8], in assay [9], in assay [14], in [10] and in [11]. The call in [12], in [13], in assay [18], in [15], in assay [16] and in assay [17] was inactive.
